Experimental data reported in PubChem BioAssay (EPA / NIEHS).
Calls of active or inactive are those of the source. The calls were made as follows: active = hit-call score of the fitted dose curve at least 0.9, where 1 is the maximum; inactive = score below 0.9.

Legend:
[1] = ATG_CMV_CIS: Attagene CIS-FACTORIAL HepG2 Assay for human CMV (Internal Marker) (AID 2282928); details: HepG2 CMV promoter reporter, transcription factor profiling; actives raise or lower the signal;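 also: endpoint acts as a background internal control marker rather than a target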
Outline: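 Readout: fluorescent reporter cDNA fragments separated by capillary electrophoresis after RT-PCR and HpaI cut. Cells: HepG2 carrying transfected cis-promoter reporter constructs, dosed 24 h. Endpoint serves as background internal-marker control, fit bidirectionally versus DMSO.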

[2] = ATG_DR4_LXR_CIS: Attagene CIS-FACTORIAL HepG2 Assay for human Liver X Receptor (LXR), DR4 submotif (AID 2282929); details: HepG2 Attagene DR4 cis-reporter, mRNA transcription; actives raise or lower the signal
Outline: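 DR4 cis-reporter in HepG2, 24 h exposure. Detection: RT-PCR, 6-FAM labelling, CE fragment analysis. Endpoint fitted bidirectionally, DMSO = baseline.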

[3] = biological target: Aryl hydrocarbon receptor (Homo sapiens) (UniProt P35869); assay: ATG_Ahr_CIS: Attagene CIS-FACTORIAL HepG2 Assay for human Aryl Hydrocarbon Receptor (Ahr) (AID 2282930); details: HepG2 AhR cis-factorial reporter transcription; actives raise or lower the signal
Aryl hydrocarbon receptor (Homo sapiens), sequence (P35869 whole entry, looked up): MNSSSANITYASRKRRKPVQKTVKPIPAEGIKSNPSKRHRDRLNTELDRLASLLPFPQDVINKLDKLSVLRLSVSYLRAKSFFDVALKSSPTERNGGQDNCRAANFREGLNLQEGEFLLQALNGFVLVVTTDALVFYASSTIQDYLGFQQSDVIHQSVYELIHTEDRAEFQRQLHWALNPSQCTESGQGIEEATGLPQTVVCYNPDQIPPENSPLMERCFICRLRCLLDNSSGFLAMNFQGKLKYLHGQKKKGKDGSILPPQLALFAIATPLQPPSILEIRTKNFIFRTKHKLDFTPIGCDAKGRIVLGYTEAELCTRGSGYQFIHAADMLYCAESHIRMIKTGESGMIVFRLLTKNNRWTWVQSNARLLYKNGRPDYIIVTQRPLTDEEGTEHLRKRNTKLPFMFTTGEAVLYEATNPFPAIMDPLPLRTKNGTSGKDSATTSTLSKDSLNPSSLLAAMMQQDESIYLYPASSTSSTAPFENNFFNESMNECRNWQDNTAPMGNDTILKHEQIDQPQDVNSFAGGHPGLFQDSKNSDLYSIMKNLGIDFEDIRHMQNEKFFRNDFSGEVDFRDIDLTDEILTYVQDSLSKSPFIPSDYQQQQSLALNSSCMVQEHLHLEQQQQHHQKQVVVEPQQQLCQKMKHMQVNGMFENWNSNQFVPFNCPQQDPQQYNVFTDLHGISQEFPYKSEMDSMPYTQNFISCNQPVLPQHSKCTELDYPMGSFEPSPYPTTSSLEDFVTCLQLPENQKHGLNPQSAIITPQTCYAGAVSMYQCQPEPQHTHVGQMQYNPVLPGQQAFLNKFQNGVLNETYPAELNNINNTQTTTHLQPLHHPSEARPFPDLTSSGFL
Outline: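 Transient MRTU transfection of HepG2 → 24 h compound exposure → total RNA, oligo(dT) RT → PCR, 6-FAM extension, HpaI cut → CE fluorescence. DMSO = baseline; bidirectional curve fit.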

[4] = ATG_AP_1_CIS: Attagene CIS-FACTORIAL HepG2 Assay for human Activator Protein 1 (AP-1) (AID 2282931); details: HepG2 Attagene cis-factorial AP-1 reporter mRNA; actives raise or lower the signal
Outline: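 Cis-regulated reporter units transiently expressed in HepG2 report endogenous transcription-factor activity. Signal: reporter mRNA at 24 h, via RT-PCR and fluorescent capillary electrophoresis. Endpoint derived by bidirectional fitting, DMSO as negative control.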

[5] = ATG_AP_2_CIS: Attagene CIS-FACTORIAL HepG2 Assay for human Activator Protein 2 (AP-2) (AID 2282932); details: HepG2 AP-2 cis-reporter, Attagene transcription factor profiling; actives raise or lower the signal
Outline: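 Transiently transfected HepG2 cells are exposed to chemical for 24 h. Reporter transcripts are then measured as fluorescence following RT-PCR and capillary separation, and gain- or loss-of-signal is fitted relative to DMSO.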

[6] = ATG_BRE_CIS: Attagene CIS-FACTORIAL HepG2 Assay for human Bone Morphogenetic Protein (BMP) Response Element (BRE) (AID 2282933); details: HepG2 BMP response element reporter, Attagene transcription factor profiling; actives raise or lower the signal
Outline: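 Read-out: reporter mRNA induction quantified by RT-PCR and capillary electrophoresis after 24 h chemical exposure of transfected HepG2 cells. Endogenous factor activity on the BMP response element; gain or loss fitted against DMSO baseline.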

[7] = biological target: Retinoic acid receptor alpha (Homo sapiens) (UniProt P10276); assay: ATG_DR5_RAR_CIS: Attagene CIS-FACTORIAL HepG2 Assay for human Retinoic Acid Receptor Alpha (RARE), DR5 submotif (AID 2282934); details: HepG2 Attagene cis-factorial RARE DR5 reporter, mRNA; actives raise or lower the signal
Retinoic acid receptor alpha (Homo sapiens), sequence (P10276 whole entry, looked up): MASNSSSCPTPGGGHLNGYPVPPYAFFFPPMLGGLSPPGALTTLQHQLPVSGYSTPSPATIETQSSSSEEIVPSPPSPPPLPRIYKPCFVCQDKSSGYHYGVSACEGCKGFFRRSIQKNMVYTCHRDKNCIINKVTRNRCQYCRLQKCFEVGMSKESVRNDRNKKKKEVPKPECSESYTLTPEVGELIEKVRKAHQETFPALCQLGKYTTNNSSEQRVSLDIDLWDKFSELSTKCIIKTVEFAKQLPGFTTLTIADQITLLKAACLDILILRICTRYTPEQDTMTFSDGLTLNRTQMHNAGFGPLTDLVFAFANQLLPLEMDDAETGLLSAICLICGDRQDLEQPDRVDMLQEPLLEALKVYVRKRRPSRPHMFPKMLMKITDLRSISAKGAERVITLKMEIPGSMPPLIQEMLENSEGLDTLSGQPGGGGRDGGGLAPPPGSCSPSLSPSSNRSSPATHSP
Outline: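 Transient MRTU transfection of HepG2; 24 h compound treatment; TriZol RNA, oligo(dT) RT, PCR, FAM labelling, capillary electrophoresis. Bidirectional fit vs DMSO. Endogenous TF activity at DR5 RARE.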

[8] = biological target: Transcription factor E2F1 (Homo sapiens) (UniProt Q01094); assay: ATG_E2F_CIS: Attagene CIS-FACTORIAL HepG2 Assay for human E2F Transcription Factor 1 (AID 2282935); details: HepG2 Attagene cis-reporter, E2F reporter RNA transcripts; actives raise or lower the signal
Transcription factor E2F1 (Homo sapiens), sequence (Q01094 whole entry, looked up): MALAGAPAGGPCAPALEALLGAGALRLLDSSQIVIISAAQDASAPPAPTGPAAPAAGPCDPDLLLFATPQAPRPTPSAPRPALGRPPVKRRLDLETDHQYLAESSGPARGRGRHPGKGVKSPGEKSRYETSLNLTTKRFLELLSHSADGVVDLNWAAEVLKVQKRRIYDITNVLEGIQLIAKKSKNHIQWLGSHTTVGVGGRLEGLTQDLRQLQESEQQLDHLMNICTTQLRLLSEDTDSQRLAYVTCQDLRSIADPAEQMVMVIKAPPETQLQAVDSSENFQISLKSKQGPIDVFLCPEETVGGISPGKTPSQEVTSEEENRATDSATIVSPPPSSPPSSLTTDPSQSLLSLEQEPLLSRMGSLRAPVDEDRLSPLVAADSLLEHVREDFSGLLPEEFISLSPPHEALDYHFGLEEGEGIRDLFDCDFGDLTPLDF
Outline: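 Fluorescent RT-PCR products, digested with HpaI for 2 h at 37 C, are separated by capillary electrophoresis. Source RNA comes from transfected HepG2 cultures treated for 24 h.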

[9] = ATG_E_Box_CIS: Attagene CIS-FACTORIAL HepG2 Assay for human Enhancer Box (E-box) (AID 2282936); details: HepG2 E-box cis-reporter transcription, actives raise or lower the signal
Outline: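 Fluorescent reporter fragments separated by capillary electrophoresis gave the signal; mRNA came from HepG2 cells transfected with cis-element reporters and treated 24 h. Curves fitted bidirectionally relative to DMSO controls.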

[10] = ATG_M_61_CIS: Attagene CIS-FACTORIAL HepG2 Assay for M61 Transcription Factor (Internal Marker) (AID 2282937); details: HepG2 Attagene CIS-FACTORIAL M61 internal marker reporter; actives raise or lower the signal
Outline: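 Background-control endpoint: HepG2 cells with cis-regulated reporter constructs, 24 h exposure, reporter mRNA detected via fluorescent primer extension and capillary electrophoresis; values from bidirectional fitting with DMSO baseline.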

[11] = ATG_EGR_CIS: Attagene CIS-FACTORIAL HepG2 Assay for human Early Growth Response 1 (EGR1) (AID 2282938); details: HepG2 Attagene CIS-FACTORIAL EGR reporter mRNA; actives raise or lower the signal
Outline: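 Endpoint derived by bidirectional fitting versus DMSO vehicle. Method: cis-promoter reporter units transfected into HepG2, 24 h dosing, RNA isolation, RT-PCR with 6-FAM primer extension and HpaI digestion, then capillary electrophoresis fluorescence detection.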

[12] = ATG_M_19_CIS: Attagene CIS-FACTORIAL HepG2 Assay for M19 Transcription Factor (Internal Marker) (AID 2282939); details: HepG2 Attagene CIS-FACTORIAL M19 internal marker reporter; actives raise or lower the signal
Outline: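 Readout: fluorescent reporter-transcript fragments by capillary electrophoresis after RT-PCR. Human HepG2 liver cells carried transfected MRTU constructs reporting endogenous transcription-factor activity; exposure 24 h. Gain or loss of signal fitted relative to DMSO.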

[13] = ATG_Ets_CIS: Attagene CIS-FACTORIAL HepG2 Assay for human Erythroblast Transformation Specific (ETS) (AID 2282941); details: HepG2 ETS cis-reporter transcription, actives raise or lower the signal
Outline: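 RT-PCR/capillary electrophoresis fluorescence read-out of reporter mRNA; HepG2 transient multi-reporter transfection; 24 h compound exposure; gain or loss of signal fitted bidirectionally relative to DMSO.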

[14] = biological target: Hepatocyte nuclear factor 3-beta (Homo sapiens) (UniProt Q9Y261); assay: ATG_FoxA2_CIS: Attagene CIS-FACTORIAL HepG2 Assay for human Forkhead box A2 (FOXA2) (AID 2282942); details: HepG2 cis-reporter transcription factor activity, 24 h; actives raise or lower the signal
Hepatocyte nuclear factor 3-beta (Homo sapiens), sequence (Q9Y261 whole entry, looked up): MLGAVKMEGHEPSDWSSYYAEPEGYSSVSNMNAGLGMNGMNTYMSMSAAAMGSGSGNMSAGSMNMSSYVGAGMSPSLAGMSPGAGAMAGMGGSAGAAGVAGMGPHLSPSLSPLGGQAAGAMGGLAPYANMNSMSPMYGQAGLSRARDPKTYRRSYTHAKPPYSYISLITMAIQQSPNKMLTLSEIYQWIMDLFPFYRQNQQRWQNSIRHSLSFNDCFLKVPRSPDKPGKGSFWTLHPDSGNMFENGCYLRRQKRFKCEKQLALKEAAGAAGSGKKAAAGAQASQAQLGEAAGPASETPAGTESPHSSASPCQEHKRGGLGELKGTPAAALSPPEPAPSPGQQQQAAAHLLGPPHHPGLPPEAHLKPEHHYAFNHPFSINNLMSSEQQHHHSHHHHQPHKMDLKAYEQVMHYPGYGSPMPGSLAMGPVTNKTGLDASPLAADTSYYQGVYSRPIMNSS
Outline: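 Measured: reporter mRNA induction or loss in HepG2 transiently carrying multiple cis-regulated reporter units, 24 h after dosing. Quantified by RT-PCR plus capillary electrophoresis, normalised to DMSO.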

[15] = ATG_FoxO_CIS: Attagene CIS-FACTORIAL HepG2 Assay for human Forkhead box O (FoxO) (AID 2282943); details: HepG2 Attagene cis-reporter, FoxO element, mRNA; actives raise or lower the signal
Outline: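 HepG2, transient MRTU transfection (cis element, endogenous TFs). Dose 24 h. TriZol RNA → oligo(dT) RT → PCR → 6-FAM primer extension → HpaI cut → CE. Gain/loss vs DMSO.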

[16] = ATG_GATA_CIS: Attagene CIS-FACTORIAL HepG2 Assay for human GATA Binding Protein (AID 2282944); details: HepG2 GATA cis-element reporter, Attagene multiplex mRNA; actives raise or lower the signal
Outline: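 Read-out: fluorescent reporter mRNA fragments resolved by capillary electrophoresis after RT-PCR. Human liver HepG2 cells carried transiently transfected cis-regulated reporter constructs; chemicals incubated 24 h; gain or loss of signal fitted relative to DMSO.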

[17] = ATG_GLI_CIS: Attagene CIS-FACTORIAL HepG2 Assay for human Zinc Finger Protein GLI1 (AID 2282945); details: HepG2, Attagene cis-factorial reporter mRNA, GLI element; actives raise or lower the signal
Outline: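 Bidirectional curve fits relative to DMSO, using reporter mRNA levels from RT-PCR plus capillary electrophoresis. Cells were HepG2 transiently carrying cis-regulated reporter constructs, harvested 24 h after dosing.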

[18] = biological target: CCAAT/enhancer-binding protein beta (Homo sapiens) (UniProt P17676); assay: ATG_C_EBP_CIS: Attagene CIS-FACTORIAL HepG2 Assay for human CCAAT/Enhancer Binding Protein (C/EBP) beta (AID 2282927); details: HepG2 Attagene cis-factorial transcription factor reporter; actives raise or lower the signal
CCAAT/enhancer-binding protein beta (Homo sapiens), sequence (P17676 whole entry, looked up): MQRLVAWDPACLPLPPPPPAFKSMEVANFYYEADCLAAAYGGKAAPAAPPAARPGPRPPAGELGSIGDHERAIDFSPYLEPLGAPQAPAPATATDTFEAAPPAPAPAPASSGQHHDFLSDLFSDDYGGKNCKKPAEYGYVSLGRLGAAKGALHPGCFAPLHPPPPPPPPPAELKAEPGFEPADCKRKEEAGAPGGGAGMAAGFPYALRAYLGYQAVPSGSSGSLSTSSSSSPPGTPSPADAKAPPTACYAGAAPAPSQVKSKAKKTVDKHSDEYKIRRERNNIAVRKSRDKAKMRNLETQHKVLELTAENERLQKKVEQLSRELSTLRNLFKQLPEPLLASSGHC
Outline: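 Endogenous transcription factor activity in human liver HepG2 cells is inferred from induction of a CEBPB-linked reporter mRNA. Exposure lasts 24 h; activity is fitted in both directions relative to DMSO.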

[19] = ATG_ERE_CIS: Attagene CIS-FACTORIAL HepG2 Assay for Estrogen Response Element (ERE) (AID 2282940); details: HepG2 ERE cis-reporter, Attagene RNA transcript; actives raise or lower the signal
Outline: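 Readout: reporter mRNA induction by RT-PCR, FAM-labelled primer extension, HpaI digestion and capillary electrophoresis, 24 h after dosing transfected HepG2 cells. Endogenous transcription factors act on cis-element-regulated reporters. Gain or loss fitted against DMSO.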

Measured: AC50

CC1(C)C2=CCCC(C)(C)[C@]23CC[C@H]1C3
active: [1] 112 µM | [2] 100 µM | [4] 100 µM
not listed: [18] | [19]
inactive: all other assays above

CC(=O)O[C@@H]1CC2CCC1(C)C2(C)C (stereo partly specified)
not listed: [5] | [16] | [18] | [19]
inactive: all other assays above

CC1=CC[C@@]23C[C@@H]1C(C)(C)[C@@H]2CC[C@H]3C
active: [2] 165 µM | [15] 157 µM
not listed: [4] | [19]
inactive: all other assays above

CC(C)CCOC(=O)c1ccccc1
not listed: [19]
inactive: all other assays above

COC(=O)C=C(C)CCC=C(C)C
inactive: all assays above
